Experimental data from PubChem BioAssay (NCATS).
Inconclusive results are not listed. A call without a number means that no potency is given here. Calls of active or inactive are those of the source. Unless noted, calls follow the shape of the dose curve; as a rule, active = well fitted curve in the direction sought with a large enough effect; inconclusive = small, poorly fitted or top-dose-only effect, or another doubt; inactive = no such curve, though single readings can be large; an effect the other way counts as inactive or inconclusive.

How the values were obtained:
[1] = Validation screen for small molecules that induce DNA re-replication in MCF 10A normal breast cells (AID 463097); also: nearly all actives have a fitted effect of over 60% in size; also: potency is read from the fitted curve at half-maximal effect
Procedure, shortened: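 250 MCF 10A cells/well; compound pin-transferred; 48 hr, 37 C, 5% CO2; Hoechst 40 min; imaged 405/500-530 nm. Hits = more high-intensity nuclei.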

[2] = biological target: Ubiquitin carboxyl-terminal hydrolase 2 (Homo sapiens) (UniProt O75604); assay: qHTS Validation Assay for Inhibitors of Ubiquitin-specific Protease USP2a Using CHOP2 as the Reporter (AID 463106)
Procedure, shortened: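 Fluorescence read-out at Ex 485nm/Em 531nm after 60min RT, following addition of 25nM Ub-CHOP2 plus 25nM reporter substrate to USP2 core (10nM) pretreated 30min with compound. Data normalized to NEM full inhibition; concentration-response curves fitted.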

[3] = biological target: DNA polymerase III PolC-type (Bacillus subtilis (strain 168)) (UniProt P13267); assay: qHTS Validation Assay for the Inhibitors of DNA Replication in Gram-Positive Bacteria (AID 485295);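 also: reconstituted holoenzyme with PolC plus beta clamp SSB and primase; PicoGreen fluorescence of double-stranded DNA made on primed circular M13 template; series mostly up to about 57 µM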
Procedure, shortened: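 PicoGreen fluorescence (ex 480–485/em 535–540 nm) reports dsDNA synthesized on ssM13Gori template with dNTPs/NTPs. Enzyme: holoenzyme rebuilt from purified PolC, beta subunit, SSB and primase. Compound preincubated before substrate addition; RT throughout.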

[4] = biological target: Tumor susceptibility gene 101 protein (Homo sapiens) (UniProt Q99816); assay: qHTS Validation Assay for Iinhibitors of HIV-1 Budding by Blocking the Interaction of PTAP/TSG101 (AID 485342; calls by dose curve)
Procedure, shortened: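 FP read-out: FITC-PTAP peptide, 50 nM final, binding Tsg101 binding domain, 10 uM final; 20 min r.t.; 10 mM HEPES pH 7.5, 0.15 M NaCl, 0.01% Tween 20, 3 mM EDTA, 0.1 mM TCEP.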

[5] = biological target: Beta-2 adrenergic receptor (Homo sapiens) (UniProt P07550); assay: qHTS validation assay of beta-arrestin-biased ligands of beta2-adrenergic receptor (AID 485366)
Procedure, shortened: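 Compound series up to 46 microM applied to beta2-AR/beta-arrestin Tango cells, 18 hr, 37 degrees C, 5% CO2. Read-out: tTA-driven luciferase luminescence, converted to %Activity; concentration-response curves assigned curve classes.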

[6] = biological target: ATP-dependent 6-phosphofructokinase (Trypanosoma brucei brucei) (UniProt O15648); assay: qHTS Validation Assay to Find Inhibitors of T. brucei phosphofructokinase (AID 485368); conditions: outcome: dose series up to 57.5 µM
Procedure, shortened: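 qHTS format, up to 57 uM. PFK 1.25 nM; F6P 0.5 mM; ATP 0.1 mM; 5 mM MgCl2, 0.01% Tween20, 0.1% BSA; 0.1 M TEA pH 8.0; 45 min RT; ADP-Glo readout; no-enzyme control = full inhibition.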

[7] = Quantitative high throughput screen for delayed death inhibitors of the malarial parasite plastid, 96 hour incubation (AID 488745);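 also: luciferase-expressing P. falciparum in erythrocytes at 2% hematocrit and 0.1% parasitemia; series mostly up to about 29 µM; nearly all actives have a fitted effect of over 70% in size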
Procedure, shortened: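 Luciferase-expressing P. falciparum, infected RBCs 2% Hct/0.1% parasitemia (final); 96 h cpd exposure, 37 C, 5% CO2; RPMI 1640 + 0.5% Albumax, bicarbonate, gentamycin. Readout: luminescence loss = growth inhibition.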

[8] = Quantitative high throughput screen for delayed death inhibitors of the malarial parasite plastid, 48 hour incubation (AID 488752); also: nearly all actives have a fitted effect of over 65% in size; also: potency is read from the fitted curve at half-maximal effect
Procedure, shortened: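 Luciferase-expressing P. falciparum in RBCs, 2% Hct, 0.1% parasitemia final; RPMI 1640 + 0.5% Albumax; 48 h, 37 C, 5% CO2; luminescence readout, signal drop = growth inhibition.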

[9] = biological target: Thioredoxin reductase 1, cytoplasmic (Rattus norvegicus) (UniProt O89049); assay: qHTS Assay for Substrates of Mammalian Selenoprotein Thioredoxin Reductase 1 (TrxR1) (AID 488772);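 also: series mostly up to about 57 µM; a drop in NADPH fluorescence below the no-compound background marks a TrxR1 substrate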
Procedure, shortened: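 In this dual-purpose format, potential substrates are identified from the first fluorescence read after selenite addition, not from the 8-minute delta. Rat enzyme is preincubated with NADPH and then with compound at ~22 deg C.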

[10] = biological target: Flap endonuclease 1 (Homo sapiens) (UniProt P39748); assay: qHTS Validation Assay for the Inhibitors of Human Flap endonuclease 1 (FEN1) (AID 488816)
Procedure, shortened: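 Enzyme reagent 10 nM; cpds pinned; 15 min RT preinc.; substrate 50 nM final; reads t=0 and 15 min; no-enzyme buffer wells as neg. control; normalized data, 4-parameter Hill fit.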

[11] = biological target: M-phase phosphoprotein 8 (Homo sapiens) (UniProt Q99549); assay: qHTS Validation Assay for Inhibitors for MPP8 Chromodomain Interactions with Methylated Histone Tails (AID 488949); also: nearly all actives have a fitted effect of over 55% in size; also: potency is read from the fitted curve at half-maximal effect
Procedure, shortened: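 AlphaScreen read-out: streptavidin donor and nickel chelate acceptor beads (final 10 ug/mL), 30 min in the dark at RT. Complex of 50 nM MPP8 and 50 nM b-H3(1-18)K9me3 peptide had been exposed to compounds for 30 min beforehand.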

[12] = biological target: Chromobox protein homolog 1 (Homo sapiens) (UniProt P83916); assay: qHTS Validation Assay for Inhibitors of HP1-beta Chromodomain Interactions with Methylated Histone Tails (AID 488953); also: nearly all actives have a fitted effect of over 50% in size; also: potency is read from the fitted curve at half-maximal effect
Procedure, shortened: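 AlphaScreen proximity readout: streptavidin donor and Ni-chelate acceptor beads, 10 ug/mL final, 30 min dark, RT. Complex of 50 nM HP1-beta and 50 nM b-H3(1-18)K9me3 formed 30 min, then compound-treated 30 min; PBS pH 7.4/0.01% Tween-20.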

[13] = biological target: Methanococcus maripaludis chaperonin (MmCpn) (UniProt Q6LX38); assay: High-Throughput Screening for Modulators of Cytosolic Chaperonin Activity: MmCpn Primary Screen (AID 488978);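 also: 50 nM MmCpn enzyme hydrolysing 30 µM ATP at 37 °C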
Procedure, shortened: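 ADP formation read by HTRF Transcreener, 665/590 nm emission after 320 nm excitation. Enzyme: archaeal chaperonin at 50 nM final; substrate ATP 30 uM final; 10 min, 37C, after 5 min compound preincubation at RT.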

[14] = biological target: Thyrotropin receptor (Homo sapiens) (UniProt P16473); assay: qHTS Assay for Antagonists of the Thyroid Stimulating Hormone Receptor (AID 488980); also: series mostly up to about 58 µM
Procedure, shortened: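 TSHR-HEK293 cells; 70 uM RO 20-1724 PDE inhibitor; compound + EC80 TSH (4 nM final); anti-cAMP cryptate antibody/cAMP-d2 in lysis buffer, 30 min RT; HTRF 665/620 nm read.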

[15] = biological target: D(1A) dopamine receptor (Homo sapiens) (UniProt P21728); assay: HTS Assay for Allosteric Agonists of the Human D1 Dopamine Receptor: Primary Screen for Potentiators (AID 488982)
Procedure, shortened: (§1)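 Tetracycline-induced HEK293 Trex D1 cells with forced coupling to calcium, loaded with no-wash calcium dye; kinetic fluorescence read 180 s after compound addition for agonism, then a further 180 s after an EC20 dopamine challenge for potentiation.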

[16] = biological target: D(1A) dopamine receptor (Homo sapiens) (UniProt P21728); assay: HTS Assay for Allosteric Agonists of the Human D1 Dopamine Receptor: Primary Screen for Antagonists (AID 488983);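 also: calcium flux response to an EC80 dopamine challenge measured with no-wash dye; nearly all actives have a fitted effect of over 65% in size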
Procedure, shortened: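 Calcium flux readout, no-wash dye, inducible HEK293 T-REx D1 line (force-coupled). Compound added after 10 s baseline, 180 s kinetic read; then dopamine at EC80, further 180 s read.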

[17] = biological target: D(1A) dopamine receptor (Homo sapiens) (UniProt P21728); assay: HTS Assay for Allosteric Agonists of the Human D1 Dopamine Receptor: Primary Screen for Agonists (AID 488981)
Procedure, shortened: as §1

[18] = qHTS Validation Assay to Find Inhibitors of Chronic Active B-Cell Receptor Signaling (AID 485345; active = well fitted curve in the direction sought with a large enough effect in the main read-out, with a control signal flat, not every such curve was filed as active)
Procedure, shortened: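 TMD8 ABC-DLBCL cells stably carrying doxycycline-inducible IkappaBalpha–green luciferase fusion plus unfused red luciferase; compounds 46 uM to 3 nM, 4 h at 37C with doxycycline. Corrected green/red luminescence ratio normalized to 10 uM MG-132 and basal cell wells; curves fitted.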

[19] = biological target: Thioredoxin reductase 1, cytoplasmic (Rattus norvegicus) (UniProt O89049); assay: qHTS Assay for Inhibitors of Mammalian Selenoprotein Thioredoxin Reductase 1 (TrxR1) (AID 488773); conditions: Potency: inhibition;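 also: drop in NADPH fluorescence over an 8 min run after selenite addition; series mostly up to about 57 µM; nearly all actives have a fitted effect of over 40% in size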
Procedure, shortened: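 Inhibition is scored from the loss of NADPH fluorescence between first and last reads of an 8-min kinetic run. Selenite (400 uM) was the substrate, added after 15 min compound preincubation at room temperature.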

[20] = biological target: Transient receptor potential cation channel subfamily V member 1 (Homo sapiens) (UniProt Q8NER1); assay: HTS Assay for Compounds that Act as Enhancers of the Vanilloid Receptor 1 (AID 488979)
Procedure, shortened: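 TRPV1 cells loaded with Fluo-8 calcium dye; compound added and Ca2+ signal (ex 480/em 520 nm) followed 3 min, then capsaicin at EC20 added and read 2 more min to detect enhancement.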

Sequence of Flap endonuclease 1 (Homo sapiens) (P39748 whole entry, looked up): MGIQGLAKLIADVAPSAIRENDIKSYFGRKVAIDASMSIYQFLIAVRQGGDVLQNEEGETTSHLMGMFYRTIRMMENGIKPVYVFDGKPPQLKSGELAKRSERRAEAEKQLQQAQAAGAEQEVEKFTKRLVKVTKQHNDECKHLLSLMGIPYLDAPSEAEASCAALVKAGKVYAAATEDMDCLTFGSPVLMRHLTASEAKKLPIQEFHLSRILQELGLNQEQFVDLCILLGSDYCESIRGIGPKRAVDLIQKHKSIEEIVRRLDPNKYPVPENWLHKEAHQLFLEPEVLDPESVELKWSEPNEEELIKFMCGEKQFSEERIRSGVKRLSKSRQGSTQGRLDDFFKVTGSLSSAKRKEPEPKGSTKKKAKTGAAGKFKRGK
Sequence of ATP-dependent 6-phosphofructokinase (Trypanosoma brucei brucei) (O15648 whole entry, looked up): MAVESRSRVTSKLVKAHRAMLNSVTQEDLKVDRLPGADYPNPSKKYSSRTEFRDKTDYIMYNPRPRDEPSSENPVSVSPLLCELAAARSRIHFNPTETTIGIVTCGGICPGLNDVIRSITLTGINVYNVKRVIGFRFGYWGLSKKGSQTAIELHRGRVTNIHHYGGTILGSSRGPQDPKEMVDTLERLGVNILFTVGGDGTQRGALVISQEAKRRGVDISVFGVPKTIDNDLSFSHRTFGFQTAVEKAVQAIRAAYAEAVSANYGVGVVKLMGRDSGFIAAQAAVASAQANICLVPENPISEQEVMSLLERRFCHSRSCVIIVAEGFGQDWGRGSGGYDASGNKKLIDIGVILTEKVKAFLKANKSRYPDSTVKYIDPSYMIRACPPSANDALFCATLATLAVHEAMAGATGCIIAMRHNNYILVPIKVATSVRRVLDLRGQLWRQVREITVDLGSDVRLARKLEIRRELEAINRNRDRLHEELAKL
Sequence of M-phase phosphoprotein 8 (Homo sapiens) (Q99549 whole entry, looked up): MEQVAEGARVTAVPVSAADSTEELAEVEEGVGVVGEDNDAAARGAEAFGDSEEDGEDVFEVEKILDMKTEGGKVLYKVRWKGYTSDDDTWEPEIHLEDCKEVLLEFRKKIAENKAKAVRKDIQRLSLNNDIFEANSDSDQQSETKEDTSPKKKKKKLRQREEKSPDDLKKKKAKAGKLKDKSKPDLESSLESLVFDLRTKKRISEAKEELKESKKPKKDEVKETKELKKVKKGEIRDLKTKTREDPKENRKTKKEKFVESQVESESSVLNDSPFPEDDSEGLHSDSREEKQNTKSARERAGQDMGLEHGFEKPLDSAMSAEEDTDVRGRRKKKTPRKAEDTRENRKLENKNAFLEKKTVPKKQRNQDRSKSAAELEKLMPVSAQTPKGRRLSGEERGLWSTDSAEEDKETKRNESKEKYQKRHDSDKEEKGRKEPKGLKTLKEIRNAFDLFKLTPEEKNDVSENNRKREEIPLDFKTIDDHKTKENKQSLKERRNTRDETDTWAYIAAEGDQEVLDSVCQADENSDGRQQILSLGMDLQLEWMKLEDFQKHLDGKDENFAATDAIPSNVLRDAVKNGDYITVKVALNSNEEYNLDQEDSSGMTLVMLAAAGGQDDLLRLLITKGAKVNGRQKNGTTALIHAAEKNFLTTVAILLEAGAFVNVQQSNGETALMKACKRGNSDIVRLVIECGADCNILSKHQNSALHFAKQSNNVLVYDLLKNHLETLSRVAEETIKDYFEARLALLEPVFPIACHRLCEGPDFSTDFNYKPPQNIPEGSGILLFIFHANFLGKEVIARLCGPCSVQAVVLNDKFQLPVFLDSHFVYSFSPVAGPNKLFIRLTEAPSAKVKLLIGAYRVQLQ
Sequence of Ubiquitin carboxyl-terminal hydrolase 2 (Homo sapiens) (O75604 whole entry, looked up): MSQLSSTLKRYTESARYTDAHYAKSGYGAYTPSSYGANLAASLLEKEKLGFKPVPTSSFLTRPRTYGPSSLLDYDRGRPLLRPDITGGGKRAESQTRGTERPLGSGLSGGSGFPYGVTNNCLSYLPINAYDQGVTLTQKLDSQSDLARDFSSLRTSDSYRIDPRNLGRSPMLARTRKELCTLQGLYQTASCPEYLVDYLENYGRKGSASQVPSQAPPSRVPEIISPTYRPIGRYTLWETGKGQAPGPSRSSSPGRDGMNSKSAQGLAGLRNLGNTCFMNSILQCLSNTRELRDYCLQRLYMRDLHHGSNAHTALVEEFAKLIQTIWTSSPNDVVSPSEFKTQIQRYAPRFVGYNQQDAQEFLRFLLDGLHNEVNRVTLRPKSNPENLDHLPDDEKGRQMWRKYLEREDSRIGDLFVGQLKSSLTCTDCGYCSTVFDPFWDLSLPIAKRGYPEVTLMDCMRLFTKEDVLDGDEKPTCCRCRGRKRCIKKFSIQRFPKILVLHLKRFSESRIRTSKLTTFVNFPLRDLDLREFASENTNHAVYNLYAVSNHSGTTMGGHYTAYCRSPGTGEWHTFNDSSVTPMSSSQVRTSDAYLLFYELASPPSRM
Sequence of Transient receptor potential cation channel subfamily V member 1 (Homo sapiens) (Q8NER1 whole entry, looked up): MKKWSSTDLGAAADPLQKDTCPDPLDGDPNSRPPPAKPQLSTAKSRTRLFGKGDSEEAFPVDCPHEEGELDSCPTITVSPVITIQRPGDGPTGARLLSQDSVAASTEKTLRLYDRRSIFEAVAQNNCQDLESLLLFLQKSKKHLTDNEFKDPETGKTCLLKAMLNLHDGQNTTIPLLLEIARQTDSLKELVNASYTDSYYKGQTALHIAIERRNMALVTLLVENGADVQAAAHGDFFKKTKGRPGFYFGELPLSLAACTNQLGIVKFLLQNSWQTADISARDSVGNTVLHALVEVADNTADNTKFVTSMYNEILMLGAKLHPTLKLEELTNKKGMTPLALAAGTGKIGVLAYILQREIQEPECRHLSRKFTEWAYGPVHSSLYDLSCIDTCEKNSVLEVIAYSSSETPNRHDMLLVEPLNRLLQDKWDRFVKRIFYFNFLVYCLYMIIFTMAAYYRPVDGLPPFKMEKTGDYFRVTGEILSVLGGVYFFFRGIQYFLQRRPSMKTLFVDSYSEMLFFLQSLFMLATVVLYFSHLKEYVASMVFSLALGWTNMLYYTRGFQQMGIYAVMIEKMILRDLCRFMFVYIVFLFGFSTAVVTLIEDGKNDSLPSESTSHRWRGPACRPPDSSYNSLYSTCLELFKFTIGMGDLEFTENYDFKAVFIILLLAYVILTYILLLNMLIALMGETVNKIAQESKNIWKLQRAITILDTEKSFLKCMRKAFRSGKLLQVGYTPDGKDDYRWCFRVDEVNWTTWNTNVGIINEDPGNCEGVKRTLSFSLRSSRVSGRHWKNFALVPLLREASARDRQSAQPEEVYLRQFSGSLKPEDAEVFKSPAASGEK
Sequence of Beta-2 adrenergic receptor (Homo sapiens) (P07550 whole entry, looked up): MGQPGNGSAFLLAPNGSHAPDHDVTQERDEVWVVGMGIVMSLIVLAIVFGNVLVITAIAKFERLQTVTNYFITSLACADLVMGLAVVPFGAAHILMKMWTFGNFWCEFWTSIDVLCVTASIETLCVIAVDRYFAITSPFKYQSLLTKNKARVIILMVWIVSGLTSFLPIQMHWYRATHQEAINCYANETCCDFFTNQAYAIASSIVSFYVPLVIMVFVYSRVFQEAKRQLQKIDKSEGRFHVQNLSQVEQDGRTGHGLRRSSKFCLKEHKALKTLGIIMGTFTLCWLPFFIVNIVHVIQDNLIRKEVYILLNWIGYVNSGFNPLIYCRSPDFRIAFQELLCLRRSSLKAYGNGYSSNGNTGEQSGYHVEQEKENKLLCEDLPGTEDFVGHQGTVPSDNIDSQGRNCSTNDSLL
Sequence of DNA polymerase III PolC-type (Bacillus subtilis (strain 168)) (P13267 whole entry, looked up): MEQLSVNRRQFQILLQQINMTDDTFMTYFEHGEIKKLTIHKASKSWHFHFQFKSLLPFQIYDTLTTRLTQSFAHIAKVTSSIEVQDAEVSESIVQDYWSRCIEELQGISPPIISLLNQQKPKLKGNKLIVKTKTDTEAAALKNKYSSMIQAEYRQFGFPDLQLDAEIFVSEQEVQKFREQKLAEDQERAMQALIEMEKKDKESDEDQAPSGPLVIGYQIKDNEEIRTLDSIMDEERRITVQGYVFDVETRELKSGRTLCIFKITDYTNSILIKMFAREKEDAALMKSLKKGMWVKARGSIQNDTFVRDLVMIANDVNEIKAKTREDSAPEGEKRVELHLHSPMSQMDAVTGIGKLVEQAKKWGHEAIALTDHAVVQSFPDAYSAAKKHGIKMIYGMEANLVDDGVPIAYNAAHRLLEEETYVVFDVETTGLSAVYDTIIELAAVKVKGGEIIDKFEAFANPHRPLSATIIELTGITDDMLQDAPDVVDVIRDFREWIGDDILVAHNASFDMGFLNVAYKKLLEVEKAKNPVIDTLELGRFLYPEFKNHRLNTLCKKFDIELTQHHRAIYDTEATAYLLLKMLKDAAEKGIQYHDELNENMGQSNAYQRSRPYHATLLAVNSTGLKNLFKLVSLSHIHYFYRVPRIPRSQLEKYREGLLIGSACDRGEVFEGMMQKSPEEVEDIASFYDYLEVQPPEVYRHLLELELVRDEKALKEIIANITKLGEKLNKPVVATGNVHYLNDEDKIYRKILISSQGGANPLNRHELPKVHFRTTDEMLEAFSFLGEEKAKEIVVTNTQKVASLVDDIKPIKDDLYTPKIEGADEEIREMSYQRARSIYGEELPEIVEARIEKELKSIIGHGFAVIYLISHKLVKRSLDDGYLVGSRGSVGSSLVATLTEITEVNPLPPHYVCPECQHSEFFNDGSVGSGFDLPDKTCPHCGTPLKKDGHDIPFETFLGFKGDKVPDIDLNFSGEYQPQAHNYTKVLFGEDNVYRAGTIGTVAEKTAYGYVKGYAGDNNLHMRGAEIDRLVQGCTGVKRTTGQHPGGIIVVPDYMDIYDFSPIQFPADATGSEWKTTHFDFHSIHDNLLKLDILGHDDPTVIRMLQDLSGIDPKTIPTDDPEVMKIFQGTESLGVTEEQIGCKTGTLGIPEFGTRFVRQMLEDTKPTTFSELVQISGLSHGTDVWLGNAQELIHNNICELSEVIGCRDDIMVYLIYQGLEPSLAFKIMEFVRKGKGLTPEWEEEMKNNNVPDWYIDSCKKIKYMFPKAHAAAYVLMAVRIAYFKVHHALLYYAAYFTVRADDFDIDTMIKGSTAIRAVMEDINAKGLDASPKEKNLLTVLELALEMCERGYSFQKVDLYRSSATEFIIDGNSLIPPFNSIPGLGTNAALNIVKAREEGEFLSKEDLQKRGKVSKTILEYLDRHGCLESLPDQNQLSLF

Row | Structure (SMILES) | Potency [1] | outcome [2] | Potency [3] | outcome [4] | outcome [5] | outcome [6] | Potency [7] | Potency [8] | outcome [9] | Potency [10] | Potency [11] | Potency [12] | outcome [13] | outcome [14] | Potency [15] | Potency [16] | Potency [17] | Potency [18] | Potency [19] | outcome [20]
1 | C[C@]12C=CC(=O)C=C1CC[C@H]1[C@@H]3C[C@@H](O)[C@](O)(C(=O)CO)[C@@]3(C)C[C@H](O)[C@@]12F | inactive | inactive | inactive | inactive | inactive | inactive | inactive | inactive | inactive | inactive | inactive | inactive | inactive | inactive | inactive | inactive |  |  |  | 
2 | OCCN1CCN(CC/C=C2/c3ccccc3Sc3ccc(C(F)(F)F)cc32)CC1 | 12.6 µM (active) | inactive | inactive | inactive | inactive |  |  | 8.28 µM (active) | inactive | inactive | 25.1 µM (active) | 35.5 µM (active) | inactive | inactive | inactive |  | inactive |  |  | 
3 | Nc1c2c(nc3ccccc13)CCCC2O (centres undefined) | inactive | inactive | inactive | inactive | inactive |  |  | inactive | inactive | inactive | inactive | inactive | inactive | inactive | inactive | inactive | inactive | inactive | inactive | 
4 | Brc1c(NC2=NCCN2)ccc2nccnc12 | inactive | inactive | inactive | inactive | inactive | inactive | inactive |  |  |  | inactive |  | inactive | inactive | inactive | inactive | inactive |  |  | 
5 | CC(C)NCC(O)c1cc(O)cc(O)c1 (centres undefined) | inactive | inactive | inactive | inactive |  | inactive | inactive | inactive | inactive |  | inactive | inactive | inactive | inactive | inactive | inactive |  | inactive |  | inactive
6 | C[C@]12CCC(=O)C=C1CC[C@@H]1[C@@H]2C(=O)C[C@@]2(C)[C@H]1CC[C@]2(O)C(=O)CO | inactive | inactive | inactive | inactive | inactive | inactive |  | inactive | inactive | inactive | inactive |  | inactive | inactive | inactive | inactive | inactive |  |  | inactive
7 | C[C@]12CCC(=O)C=C1CC[C@@H]1[C@@H]2CC[C@@]2(C)[C@H]1CC[C@]2(O)C(=O)CO | inactive | inactive | inactive | inactive | inactive | inactive | inactive | inactive |  |  | inactive | inactive | inactive | inactive | inactive | inactive | inactive |  | inactive | 
8 | CN(C(=O)CCCOc1ccc2[nH]c(=O)ccc2c1)C1CCCCC1 | inactive | inactive | inactive | inactive | inactive | inactive |  | inactive |  | inactive | inactive | inactive | inactive | inactive | inactive | inactive | inactive |  | inactive | 
9 | FC(F)(F)c1ccccc1-n1ccnc1 | inactive | inactive | inactive | inactive | inactive |  |  | inactive | inactive | inactive | inactive |  | inactive |  | inactive | inactive | inactive | inactive |  | inactive
